Source: PubChem (National Center for Advancing Translational Sciences (NCATS))
HPGD block = inhibitors of human 15-hydroxyprostaglandin dehydrogenase (HPGD). P15428. actives 4.3% (n = 150,000). Potency, µM, most hits filed as inhibitors. AID 894. purified HPGD, NADH fluorescence kinetic, PGE2 substrate
Target sequence (P15428 whole entry, looked up): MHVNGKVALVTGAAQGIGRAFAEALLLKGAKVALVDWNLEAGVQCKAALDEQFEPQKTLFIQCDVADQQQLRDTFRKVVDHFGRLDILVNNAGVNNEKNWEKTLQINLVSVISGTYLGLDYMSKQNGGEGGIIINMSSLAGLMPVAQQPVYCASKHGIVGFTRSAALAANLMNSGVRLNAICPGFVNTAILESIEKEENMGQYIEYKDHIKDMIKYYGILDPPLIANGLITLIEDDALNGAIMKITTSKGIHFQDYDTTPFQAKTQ
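NADH formation kinetics: reaction with 30 uM PGE2 and 1 mM NAD+ (final), 20 nM enzyme, Tris-HCl pH 8 with Tween 20, after 15 min compound preincubation at room temperature. Fluorescence change, last versus first of five reads.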
LMNA splice mod = LMNA splicing modulation; actives 0.01% (n = 200,000); Potency, µM (titrated, usually from 46.1 µM), most hits filed as inhibitors; HeLa LMNA splicing GFP/RFP minigene ratio, 48 h; active = well fitted inhibition curve with a large enough effect in the signal ratio, with a control signal flat, not every such curve was filed as active; inconclusive = small, poorly fitted or top-dose-only effect, or effect the other way, or a change in a side signal; the % refers to the signal ratio
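S3 HeLa cells stably expressing lamin A-EGFP splicing minigene plus DsRed2, 600 cells/well, 48 h compound exposure at 37C. Laser-scanning cytometry; analysed as GFP (500-530 nm)/RFP (575-640 nm) total intensity ratio; 0.5% DMSO vehicle.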
KinaseGlo FLuc = Kinase-Glo luciferase inhibition (counter-screen); Kinase-Glo luciferase, ATP luminescence, 8 min; Potency, µM (highest dose often 38.3 µM), most hits filed as inhibitors; actives 0.28% (n = 200,000); active = well fitted inhibition curve with a large enough effect; inconclusive = small, poorly fitted or top-dose-only effect; note: nearly all actives have a fitted effect of over 60% in size
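Kinase-Glo luciferase light output from ATP and luciferin was measured with 10 uM ATP, within the enzyme's linear range. Buffer: 50 mM imidazole pH 7.2, 50 mM KCl, 7 mM MgCl2, 0.01% Tween 20, 0.05% BSA; luminescence read after 8 min at ambient temperature.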
ALDH1A1 block = blocks purified human ALDH1A1 activity; P00352; Purified ALDH1A1, NADH fluorescence, propionaldehyde substrate; Potency, µM (series often up to 75.3 µM), most hits filed as inhibitors; actives 7.3% (n = 220,000)
PNC inhibitor = inhibitors of perinucleolar compartment assembly; PC3M PTB-GFP, PNC prevalence imaging, 16 h; stronger effect = lower value; activity change (PNC), negative = inhibition, % at 10 µM; actives 3.1% (n = 140,000);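 active = readout at or below -70, meaning at least 70% loss of cells showing the perinucleolar compartment, a nuclear body marking cancer cells; inconclusive = readout between -30 and a set limit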
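Compounds are pinned in duplicate onto adhered PC3M cells stably expressing GFP-tagged PTB and incubated 16 h at 37 C. Cells are then fixed, nuclei stained with Hoechst, and PNC-positive cells counted.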
Of the large screens only hits and unclear results are named; the others gave an inactive call. Rows were chosen to be rich in hits. Some 10% of all compounds tested hit in one or more screens of this group. Unless noted, calls come from the whole dose curve; as a rule, active = well fitted inhibition curve with a large enough effect (not every such curve was filed as active); inconclusive = small, poorly fitted or top-dose-only effect, or another doubt; inactive = no such curve, though single readings can be large or run the other way.

O=S(=O)(c1cccs1)N1CCCc2cccc(O)c21	HPGD block 13µM, ALDH1A1 block inconclusive, PNC inhibitor inconclusive
Cc1c(-c2ccc(Cl)cc2)c(=O)oc2c(CN3CCOCC3)c(O)ccc12	none (no result: HPGD block, KinaseGlo FLuc, ALDH1A1 block, PNC inhibitor)
CCC(=O)Nc1sc(Cc2ccccc2)c(C)c1C(N)=O	LMNA splice mod inconclusive, ALDH1A1 block 22µM (no result: HPGD block, PNC inhibitor)
Cc1ccc(NC(=S)NC2CCN(Cc3ccccc3)CC2)cc1	ALDH1A1 block inconclusive, PNC inhibitor -119
O=C(NCc1cccnc1)C(=O)Nc1nc2ccccc2s1	none (no result: HPGD block, LMNA splice mod, PNC inhibitor)
O=c1cc(CSc2nnc(-c3ccccc3)o2)c2ccccc2[nH]1	HPGD block 7.94µM
Cc1cc(/C=C2\NC(=O)NC2=O)c(C)n1-c1ccc(N2CCOCC2)cc1	ALDH1A1 block 25µM (no result: HPGD block, LMNA splice mod, KinaseGlo FLuc, PNC inhibitor)
CCC(CC)NCc1ccc2c(c1)c1ccccc1n2CC	ALDH1A1 block 20µM (no result: HPGD block, LMNA splice mod, PNC inhibitor)
O=C(CSc1nccn1Cc1ccccc1)NCc1ccccc1Cl	none (no result: HPGD block, KinaseGlo FLuc, ALDH1A1 block, PNC inhibitor)
CCc1nc(NCCCN2CCOCC2)c2oc3ccccc3c2n1	none
S=C(Nc1ccc(Cl)cc1Cl)NC1CCN(Cc2ccccc2)CC1	LMNA splice mod inconclusive, ALDH1A1 block 8.9µM
Cc1nn(-c2ccc(N3CCCCC3)nn2)c(C)c1CCC(=O)Nc1ccc(F)cc1F	none (no result: HPGD block, KinaseGlo FLuc, ALDH1A1 block, PNC inhibitor)
CCCCC1OC23CCCCC2C(C#N)(C#N)C1(C#N)C(=N)O3 (stereo not drawn)	HPGD block inconclusive, ALDH1A1 block 1.8µM, PNC inhibitor inconclusive
COC(=O)N[C@@H](/C=C/c1ccccc1)/C(C(=O)OC)=C(\C)NCc1ccccc1	none (no result: LMNA splice mod, PNC inhibitor)
COc1ccc(C(=O)NCc2ccccc2OC)cc1	none
COc1ccc(/C=C2\OC(=S)N(C)C2=O)cc1	LMNA splice mod inconclusive, ALDH1A1 block 20µM
COc1ccc(C(=O)C(CN2CCCC2)c2ccccc2)cc1 (stereo not drawn)	LMNA splice mod inconclusive, ALDH1A1 block 25µM
CCC1(C)N(O)C(C)(C)C(c2ccc(F)cc2)=[N+]1[O-] (stereo not drawn)	PNC inhibitor -100.0
Cn1c(SCC(=O)NCc2ccco2)nnc1-c1ccccc1	none
O=C(/C=C/c1c(F)cccc1Cl)Nc1ncccn1	HPGD block inconclusive
O=C(CNC(=S)NC(=O)c1ccc(Cl)cc1)c1ccccc1	ALDH1A1 block 8.9µM
O=C(NCCSCc1ccco1)Nc1cccc(Cl)c1	LMNA splice mod inconclusive, ALDH1A1 block inconclusive, PNC inhibitor -84
S=C(NCCc1ccc(Cl)cc1)NCc1ccco1	ALDH1A1 block inconclusive (no result: HPGD block, PNC inhibitor)
Cc1cc2n(n1)CCCN2C(=O)Nc1ccccc1F	none (no result: HPGD block, KinaseGlo FLuc, ALDH1A1 block, PNC inhibitor)
CCn1c(SCC(=O)N2CCCCC2C)nc2ccsc2c1=O (stereo not drawn)	HPGD block inconclusive, LMNA splice mod inconclusive, ALDH1A1 block 7.94µM, PNC inhibitor inconclusive
O=C(CSc1ccc(-c2ccco2)nn1)NC1CCCC1	ALDH1A1 block 35µM (no result: HPGD block, LMNA splice mod, PNC inhibitor)
CSc1nc(=S)c2[nH]c(=S)[nH]c2[nH]1	ALDH1A1 block 1.4µM (no result: HPGD block, LMNA splice mod, KinaseGlo FLuc, PNC inhibitor)
C=CCNC(=S)NNc1nc2c(c(=O)[nH]1)C1(CCCC1)Cc1ccccc1-2	HPGD block inconclusive, ALDH1A1 block 3.55µM
Cc1ccc(-n2cc(CNCCN3CCOC3=O)c(-c3cccc(C)c3)n2)cc1	ALDH1A1 block 7.1µM (no result: HPGD block, LMNA splice mod, PNC inhibitor)
Cc1ccc(CN2C(=O)C(C)Oc3ccccc32)cc1 (stereo not drawn)	none (no result: HPGD block, PNC inhibitor)
COCCN(CCOC)c1nc(C)nc2c1nc(-c1ccccc1)n2CCN1CCCC1	HPGD block inconclusive, ALDH1A1 block inconclusive (no result: LMNA splice mod, PNC inhibitor)
CN(C)c1ccc(CNCCC(Cc2ccccc2)c2ccco2)cc1 (stereo not drawn)	none (no result: HPGD block, KinaseGlo FLuc, ALDH1A1 block, PNC inhibitor)
O=C(CCN1CCOCC1)c1ccc(Br)cc1	LMNA splice mod inconclusive, ALDH1A1 block 0.1µM (no result: HPGD block, PNC inhibitor)
N#C/C(=C\c1ccc([N+](=O)[O-])cc1)c1ccccn1	none (no result: HPGD block, PNC inhibitor)
O=C(NC(=S)NCCC1=CCCCC1)c1cccnc1	ALDH1A1 block 14µM (no result: HPGD block, PNC inhibitor)
Cc1nnc(NC(=O)CSc2cn(CCNC(=O)c3ccccc3)c3ccccc23)s1	LMNA splice mod inconclusive, ALDH1A1 block 1.6µM, PNC inhibitor inconclusive
CC(=O)c1ccc(NC(=O)CSCC(=O)Nc2ccc3ccccc3c2)cc1	ALDH1A1 block inconclusive, PNC inhibitor inconclusive
O=C(O)/C=C(/C(=O)O)[C@]12CCN3CC4=CCO[C@@H]5CC(=O)N[C@@H]1C5[C@H]4C[C@H]32 (stereo partly drawn)	none (no result: LMNA splice mod, PNC inhibitor)
CCCc1[nH]nc2c1C(c1ccc(OCCN3CCOCC3)c(OC)c1)C(C#N)=C(N)O2 (stereo not drawn)	none
Cc1ccc2c(c1)C(CCN)C(=O)N2Cc1ccccc1 (stereo not drawn)	ALDH1A1 block 32µM
